Source: PubChem BioAssay

Experiment: compound effects on lung adenocarcinoma cell viability – A549, calcein-AM fluorescence, 48 h, basal, profiling panel (AID 1162); also: test concentration not given here
Details: higher = more signal

Row | SMILES | z-score
1 | CC(CCN1CCCCc2nc(C)c(C)cc21)=NOC[C@@H](C)[C@H](OCc1ccccc1)C(C)C | 0.139
2 | COC(=O)CC=C[C@@H](C)[C@@H](C=NO[C@@H]1O[C@H](COC(C)=O)[C@@H](OC(C)=O)[C@H](OC(C)=O)[C@H]1OC(C)=O)OC | -0.999
3 | CO[C@@H]1COC(=O)[C@H](CCSC)NC(=O)CC=C[C@@H](C)COC(=O)CCC[C@H]1C | 0.471
4 | CCCNC(=O)OC[C@H]1O[C@H](CCON=C(C)CCC(=O)OC[C@H]2O[C@H](c3ccccc3)C=C[C@@H]2Oc2ccc(OC)cc2)C=C[C@@H]1Oc1ccc(OC)cc1 | 0.415
5 | CCN1C(=O)[C@@H]2[C@H]3C(=CC[C@@H]2C1=O)C1(OCCCO1)[C@H]1O[C@H]1[C@H]3O | -4.56
6 | O=C1[C@H]2[C@H]3[C@H](O)[C@H](O)CC(=NOC[C@@H](O)COCc4ccco4)[C@H]3CC[C@H]2C(=O)N1Cc1ccccc1 | 0.172
7 | CO[C@H]1COC(=O)[C@@H](C)COC(=O)[C@H](C)NC(=O)CC=C[C@H]1C | -0.235
8 | C[C@H]1COC(=O)[C@@H]2CCCN2C(=O)[C@@H](C)COC(=O)[C@H](Cc2ccccc2)NC1=O | -0.398
9 | COC(=O)CC=C[C@@H](C)[C@H](OCc1cccc(-c2ccccc2)c1)C1CCCCC1 | 0.687
10 | C=CC[C@@H]1C=C[C@H](ON=C(C)CCC(=O)OC[C@H]2O[C@H](C#Cc3ccccc3)C=C[C@@H]2Oc2ccc(C)cc2)[C@@H](CO)O1 | 0.572
11 | CON=C[C@@H](NS(=O)(=O)c1ccc(C)cc1)[C@H](C)C=CCC(=O)OC | 1.19
12 | CO[C@@H]1COC(=O)CC=C[C@H](C)[C@H](OC)COC(=O)[C@H](C)NC(=O)CC=C[C@H]1C | 0.296
13 | CC(CCC(=O)OC[C@H]1O[C@H](C#Cc2ccccc2)C=C[C@@H]1Oc1ccc(C)cc1)=NO[C@H](C)c1cn([C@H](CO)Cc2ccccc2)nn1 | 0.122
14 | CCOC(=O)[C@H](Cc1ccccc1)NC(=O)CCC1CC(OC(=O)NCc2cccc3ccccc23)CC2(CCCC(COC(=O)NCC(c3ccccc3)c3ccccc3)O2)O1 (stereo partly specified) | 1.15
15 | CC(C)=CCCC(C)=CCON=C1C[C@@H](O)[C@@H](O)[C@@H]2[C@@H]3C(=O)N(C[C@@H]4CCCO4)C(=O)[C@@H]3CC[C@H]12 | -0.0285
16 | COC(=O)[C@H]1O[C@@H](c2c(OC)c(OC)c(C)c(OC)c2OC)[C@H](C)[C@@H](O)[C@H]1C | 1.2
17 | COc1ccc(O[C@H]2C=C[C@@H](c3ccccc3)O[C@@H]2COC(=O)CCC(C)=NOC[C@@H](O)[C@H]2O[C@@H]3OC(C)(C)O[C@@H]3[C@H]2O)cc1 | 1.11
18 | CCOC(=O)[C@H](CC(C)C)NC(=O)CCC1CC(OC(=O)NCCc2ccc(F)cc2)CC2(CCCC(COC(=O)NCC3CCCCC3)O2)O1 (stereo partly specified) | -0.656

Row | SMILES | z-score
19 | CC(C)=CCCC(C)=CCON=C1C[C@@H](O)[C@@H](O)[C@@H]2[C@@H]3C(=O)N(C4CCCCC4)C(=O)[C@@H]3CC[C@@H]12 | -0.972
20 | COC(=O)CC=C[C@@H](C)[C@@H](C=NOC[C@H]1O[C@H](c2ccccc2)C=C[C@@H]1Oc1ccc(OC)cc1)NS(=O)(=O)c1ccc(C)cc1 | -1.31
21 | CCc1cc2c(nc1CC)CCN(CCC(C)=NO[C@H](C)c1cn([C@@H]3COC[C@H]3O)nn1)C2 | 0.821
22 | CCOC(=O)NN=C1C[C@@H](O)[C@@H](O)[C@@H]2[C@@H]3C(=O)N(Cc4ccc5c(c4)OCO5)C(=O)[C@@H]3CC[C@H]12 | -0.257
23 | CO[C@H]1COC(=O)CC=C[C@H](C)[C@@H](OC)COC(=O)[C@@H](C)NC(=O)CC=C[C@@H]1C | 0.181
24 | CO[C@@H]1COC(=O)CC=C[C@@H](C)[C@@H]2C=C[C@H](O)[C@@H](COC(=O)CC=C[C@H]1C)O2 | 1.26
25 | CCOC(=O)[C@H](CC(C)C)NC(=O)CCC1CC(OC(=O)NCCc2ccc(F)cc2)CC2(CCCC(COC(=O)NCCc3ccccc3OC)O2)O1 (stereo partly specified) | 0.239
26 | CCCNC(=O)OC[C@H]1O[C@H](CCON=C(C)CCN2CCCc3nc(C)c(C)cc32)C=C[C@@H]1Oc1ccc(OC)cc1 | 0.476
27 | CCC(=O)[C@@]1(O)C(=O)N2C(=C3C(=O)OCC[C@@H]31)N(Cc1ccccc1)C(C)=C(C(=O)OC)[C@H]2c1ccccc1 | -0.0783
28 | CC(C)(C)N1C(=O)[C@H]2[C@H]3[C@H](O)C=CC(=O)[C@@H]3CC[C@H]2C1=O | -0.269
29 | CC(CCN1CCCc2nc(C)c(C)cc21)=NO[C@@H](C)c1cc(-c2c(C)cc(C)cc2C)no1 | 0.91
30 | C[C@H](ON=C1[C@H]2CCn3c(=O)n(-c4ccccc4)c(=O)n3[C@H]2[C@H](O)[C@@H]2O[C@H]12)c1cn([C@H](CO)Cc2ccccc2)nn1 | -0.142
31 | CCN1C(=O)[C@H]2[C@H]3[C@H](O)[C@H](O)CC(=O)[C@H]3CC[C@H]2C1=O | 0.0697
32 | C#CCCCON=C1C[C@@H](O)[C@@H](O)[C@@H]2[C@@H]3C(=O)N(c4ccc(F)cc4F)C(=O)[C@@H]3CC[C@H]12 | 1.14
33 | O=C(NN=C1C[C@@H](O)[C@@H](O)[C@@H]2[C@@H]3C(=O)N(C4CCCCC4)C(=O)[C@@H]3CC[C@@H]12)OCc1ccccc1 | 0.225
34 | CC(CCN1CCCCc2nc(C)c(C)cc21)=NOC[C@@H](O)COCc1ccco1 | 0.224
35 | C=CC1=C[C@H](O)[C@@H]2O[C@@H]2C12OCCCO2 | -0.375
36 | CON=C1[C@H]2CCn3c(=O)n(-c4ccccc4)c(=O)n3[C@H]2[C@H](O)[C@@H]2O[C@H]12 | 0.828
